Reference: PubChem BioAssay (EPA / NIEHS)
Several values for one entry are separate records, joined by “and”; a condition that tells them apart may be missing. Identical values can stand only once. Results filed as inconclusive are left out. The source holds several records for some structures; these can differ, active in one and inactive in another. Activity calls are given as the source filed them. How the source made its calls, unless noted: active means hit-call score of the fitted dose curve at least 0.9, where 1 is the maximum; inactive means score below 0.9.

Assays:
[1] = read-out: Interleukin-8 (IL8), CXCL8 (gene 3576); test: BSK_BE3C_IL8: BioMAP Diversity Plus: BE3C Assay for Interleukin-8 (IL8) Biomarker Activity (AID 2284280); settings: primary human bronchial epithelial cells
How it was run: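 Primary human bronchial epithelial cells (BE3C system) exposed 24 h; IL-8 measured by ELISA and fitted in positive direction versus DMSO. Overt cytotoxicity assessed by SRB total-protein staining in parallel cultures.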

[2] = read-out: Epidermal growth factor receptor (EGFR), EGFR (gene 1956); test: BSK_BE3C_EGFR: BioMAP Diversity Plus: BE3C Assay for Epidermal growth factor receptor (EGFR) Biomarker Activity (AID 2284281); settings: primary human bronchial epithelial cells
How it was run: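 Human primary bronchial epithelial cells (BE3C system) dosed with chemicals; EGFR measured by ELISA at 24 h, fitted in the positive direction relative to DMSO. Cytotoxicity tracked in parallel cultures by SRB total-protein staining.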

KRT18 (gene 3875) = test: BSK_BE3C_Keratin818: BioMAP Diversity Plus: BE3C Assay for Keratin 818 Biomarker Activity (AID 2284282); settings: primary human bronchial epithelial cells
How it was run: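 Chemicals are added to human lung bronchial epithelial primary cells (BE3C system) and incubated 24 h. Keratin 8/18 is then measured by ELISA, with parallel SRB total-protein staining gauging overt cytotoxicity.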

[3] = read-out: Matrix Metallopeptidase 9 (MMP9), MMP9 (gene 4318); test: BSK_BE3C_MMP9: BioMAP Diversity Plus: BE3C Assay for Matrix Metallopeptidase 9 (MMP9) Biomarker Activity (AID 2284283); settings: primary human bronchial epithelial cells
How it was run: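 Human primary bronchial epithelial cells exposed 24 h to compound. MMP9 quantified by ELISA. SRB total-protein staining of parallel cultures assesses cytotoxicity. Positive-direction fit relative to DMSO.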

[4] = read-out: Plasminogen activator inhibitor-1 (PAI1), SERPINE1 (gene 5054); test: BSK_CASM3C_PAI1: BioMAP Diversity Plus: CASM3C Assay for Plasminogen activator inhibitor-1 (PAI1) Biomarker Activity (AID 2284284); settings: primary human coronary artery smooth muscle cells;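 further: PAI-1 protein level measured by ELISA 24 h after dosing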
[5] = read-out: Monocyte Chemoattractant Protein-1 (MCP1), CCL2 (gene 6347); test: BSK_hDFCGF_MCP1: BioMAP Diversity Plus: hDFCGF Assay for Monocyte Chemoattractant Protein-1 (MCP1) Biomarker Activity (AID 2284285); settings: primary human foreskin fibroblasts
How it was run: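 Human foreskin fibroblasts (hDFCGF system) were exposed to compound and secreted MCP-1 was measured by ELISA after 24 hours. Activity was fitted relative to DMSO. Cytotoxicity was checked by SRB total-protein staining in parallel cultures.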

[6] = read-out: Intercellular Adhesion Molecule 1 (ICAM1), ICAM1 (gene 3383); test: BSK_hDFCGF_ICAM1: BioMAP Diversity Plus: hDFCGF Assay for Intercellular Adhesion Molecule 1 (ICAM1) Biomarker Activity (AID 2284287); settings: primary human foreskin fibroblasts
How it was run: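 Primary human foreskin fibroblasts (hDFCGF system) dosed with chemical; ICAM-1 quantified by ELISA at 24 h relative to DMSO. Parallel SRB total-protein staining to assess overt cytotoxicity.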

CD40, CD40 (gene 958) = test: BSK_IMphg_CD40: BioMAP Diversity Plus: IMphg Assay for CD40 Biomarker Activity (AID 2284288); settings: primary human endothelial cells with macrophages
How it was run: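 Venular endothelial cells co-cultured with macrophages (human primary), CD40 measured by ELISA 24 h after dosing. Positive-direction fit vs DMSO baseline; cytotoxicity tracked by SRB total-protein staining in parallel cultures.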

[7] = read-out: TIMP metallopeptidase inhibitor 2 (TIMP2), TIMP2 (gene 7077); test: BSK_hDFCGF_TIMP2: BioMAP Diversity Plus: hDFCGF Assay for TIMP metallopeptidase inhibitor 2 (TIMP2) Biomarker Activity (AID 2284289); settings: primary human foreskin fibroblasts
How it was run: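 Primary human foreskin fibroblasts in the hDFCGF system, dosed for 24 h; TIMP-2 level measured by ELISA, fitted in the positive direction against DMSO; cytotoxicity checked in parallel by sulforhodamine B total protein staining.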

[8] = read-out: Interleukin-1 alpha (IL1a), IL1A (gene 3552); test: BSK_IMphg_IL1a: BioMAP Diversity Plus: IMphg Assay for Interleukin-1 alpha (IL1a) Biomarker Activity (AID 2284290); settings: primary human endothelial cells with macrophages
How it was run: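 Human venular endothelial cells co-cultured with macrophages, IMphg system. IL-1α is measured by ELISA 24 h after dosing and fitted in the positive direction against DMSO. Cytotoxicity is assessed by SRB staining of parallel cultures.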

[9] = read-out: E-selectin (Homo sapiens) (UniProt P16581); test: BSK_IMphg_ESelectin: BioMAP Diversity Plus: IMphg Assay for Eselectin Biomarker Activity (AID 2284291); settings: primary human endothelial cells with macrophages
How it was run: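 Human venular endothelial cell–macrophage co-culture, E-selectin measured by ELISA 24 h after chemical dosing. Signal fitted in the positive direction against DMSO as negative control and baseline.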

[10] = read-out: Macrophage colony-stimulating factor (MCSF), CSF1 (gene 1435); test: BSK_IMphg_MCSF: BioMAP Diversity Plus: IMphg Assay for Macrophage colony-stimulating factor (MCSF) Biomarker Activity (AID 2284293); settings: primary human endothelial cells with macrophages
How it was run: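 Co-culture of human venular endothelial cells and macrophages, 24 hours of chemical exposure. M-CSF quantified by ELISA, with parallel SRB total-protein staining for cytotoxicity; activity fitted relative to DMSO.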

[11] = read-out: Interleukin-10 (IL10), IL10 (gene 3586); test: BSK_IMphg_IL10: BioMAP Diversity Plus: IMphg Assay for Interleukin-10 (IL10) Biomarker Activity (AID 2284294); settings: primary human endothelial cells with macrophages
How it was run: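 Human venular endothelial cells cocultured with macrophages, dosed 24 h; IL-10 measured by ELISA, activity relative to DMSO. Cytotoxicity assessed in parallel cultures by sulforhodamine B total-protein staining.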

[12] = BSK_IMphg_SRB.Mphg: Macrophage Viability Assessment in the BioMAP Diversity Plus: IMphg Assay (AID 2284295); settings: primary human endothelial cells with macrophages
How it was run: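 Venular endothelial cells co-cultured with macrophages, read 24 h after dosing. Total protein measured by 0.1% SRB staining after 10% TCA fixation, absorbance at 560 nm. Fitted in positive direction against DMSO baseline.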

[13] = read-out: Thrombomodulin, THBD (gene 7056); test: BSK_LPS_Thrombomodulin: BioMAP Diversity Plus: LPS Assay for Thrombomodulin Biomarker Activity (AID 2284296); settings: primary human HUVEC with PBMC
How it was run: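 Human umbilical vein endothelial cells co-cultured with PBMC and stimulated with LPS; cell-surface thrombomodulin measured by ELISA 24 hours after compound. Gain or loss versus DMSO; cytotoxicity checked by SRB staining in parallel cultures.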

CD69, CD69 (gene 969) = test: BSK_LPS_CD69: BioMAP Diversity Plus: LPS Assay for CD69 Biomarker Activity (AID 2284303); settings: primary human HUVEC with PBMC
How it was run: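 Human umbilical vein endothelial cells co-cultured with PBMC under LPS stimulation, chemical exposure 24 h; cell-surface CD69 measured by ELISA and fitted in the positive direction versus DMSO.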

[14] = CCTE_Mundy_HCI_iCellGluta_NOG_NeuriteLength: CCTE's Neurite Outgrowth Assay in iCellGluta cells for Neurite Length, Mundy Lab (AID 2284318; active means hit-call score of the fitted dose curve at least 0.9, where 1 is the maximum)
How it was run: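 Automated high-content imaging of betaIII-tubulin (Alexa Fluor-488) and Hoechst-stained cells gave neurite length, normalized to the DMSO baseline.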

[15] = read-out: Vascular cell adhesion molecule 1 (VCAM1), VCAM1 (gene 7412); test: BSK_IMphg_VCAM1: BioMAP Diversity Plus: IMphg Assay for Vascular cell adhesion molecule 1 (VCAM1) Biomarker Activity (AID 2284286); settings: primary human endothelial cells with macrophages
How it was run: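 Human venular endothelial cells co-cultured with macrophages; VCAM-1 quantified by ELISA 24 h after dosing, fitted in the positive direction against DMSO. Cytotoxicity was checked in parallel cultures by SRB total-protein staining (0.1% SRB after 10% TCA fixation, 560 nm).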

[16] = BSK_IMphg_SRB: Viability Assessment in the BioMAP Diversity Plus: IMphg Assay (AID 2284292); settings: primary human endothelial cells with macrophages;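 further: measured one day after compound addition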
How it was run: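 Human venular endothelial cells with macrophages, 24 h after chemical dosing; total protein by 0.1% SRB staining after 10% TCA fixation, read at 560 nm. Positive-direction fitting versus DMSO baseline.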

Measured: AC50

Chain of E-selectin (Homo sapiens) (P16581 whole entry, looked up): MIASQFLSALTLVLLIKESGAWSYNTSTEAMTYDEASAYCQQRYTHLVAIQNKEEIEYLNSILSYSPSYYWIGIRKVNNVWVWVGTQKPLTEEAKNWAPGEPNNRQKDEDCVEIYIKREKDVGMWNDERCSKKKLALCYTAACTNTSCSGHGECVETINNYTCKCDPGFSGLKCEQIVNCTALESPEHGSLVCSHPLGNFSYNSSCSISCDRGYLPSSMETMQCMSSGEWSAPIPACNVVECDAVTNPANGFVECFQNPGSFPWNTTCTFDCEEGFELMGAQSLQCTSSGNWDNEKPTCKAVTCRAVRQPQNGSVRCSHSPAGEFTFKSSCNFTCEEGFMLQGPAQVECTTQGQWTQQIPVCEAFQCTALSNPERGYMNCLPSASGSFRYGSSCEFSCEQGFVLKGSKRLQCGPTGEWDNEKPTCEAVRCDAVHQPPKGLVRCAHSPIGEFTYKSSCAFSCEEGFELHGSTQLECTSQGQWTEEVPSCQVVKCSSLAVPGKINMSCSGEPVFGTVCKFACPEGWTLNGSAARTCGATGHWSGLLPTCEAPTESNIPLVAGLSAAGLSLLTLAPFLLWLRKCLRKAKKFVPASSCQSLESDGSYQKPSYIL

C[Si](Cl)(Cl)CCC(F)(F)C(F)(F)C(F)(F)C(F)(F)C(F)(F)C(F)(F)F
inactive: [1] | [2] | KRT18 (gene 3875) | [3] | [4] | [5] | [6] | CD40, CD40 (gene 958) | [7] | [8] | [9] | [10] | [11] | [12] | [13] | CD69, CD69 (gene 969)
active: [5] 441 nM | [6] 2.46 µM | [7] 0.236 µM

NC(=O)C(F)(F)C(F)(F)C(F)(F)C(F)(F)C(N)=O
active: [6] 17.6 µM | [7] 0.22 µM | [13] 598 nM
inactive: [1] | [2] | KRT18 (gene 3875) | [3] | [4] | [5] | [6] | CD40, CD40 (gene 958) | [7] | [8] | [9] | [10] | [11] | [12] | [13] | [14]

O=C(O)C(F)(F)C(F)(F)C(F)(F)C(=O)O
inactive: [1] | [2] | KRT18 (gene 3875) | [3] | [4] | [5] | [15] | [6] | CD40, CD40 (gene 958) | [7] | [8] | [9] | [10] | [11] | [12] | [13]
active: CD40, CD40 (gene 958) 43.1 µM

O=S(=O)(OCC(F)(F)F)C(F)(F)C(F)(F)C(F)(F)C(F)(F)F
active: [3] 6.24 µM
inactive: [1] | [2] | KRT18 (gene 3875) | [3] | [4] | [5] | [6] | CD40, CD40 (gene 958) | [7] | [8] | [9] | [10] | [11] | [12] | [13]

C=CC(=O)OCC(F)(F)C(F)(F)C(F)(F)COC(=O)C=C
inactive: [2] | KRT18 (gene 3875) | [7] | [8] | [10] | [12]
active: [1] 13.2 µM and 8.09 µM | [3] 8.23 µM and 8.72 µM | [4] 46 µM and 48.8 µM | [5] 2.84 µM and 2.59 µM | [6] 2.6 µM and 2.45 µM | CD40, CD40 (gene 958) 22.6 µM and 23.9 µM | [8] 45 µM | [9] 40 µM and 33.5 µM | [11] 38.3 µM and 41.1 µM | [12] 39.4 µM | [13] 8.08 µM and 7.99 µM

C=CC(=O)OCC(F)(F)C(F)(F)C(F)(F)C(F)(F)C(F)(F)C(F)(F)C(F)(F)C(F)F
inactive: [1] | [2] | KRT18 (gene 3875) | [3] | [4] | [5] | [6] | CD40, CD40 (gene 958) | [7] | [8] | [9] | [10] | [11] | [12] | [13]
active: [5] 6810 nM | [6] 20.3 µM | [12] 7.9 µM | [13] 26900 nM

FC(F)(F)C(F)(F)C(F)(F)CC1CO1 (centres undefined)
active: [7] 1.97 µM
inactive: [1] | [2] | KRT18 (gene 3875) | [3] | [4] | [5] | [6] | CD40, CD40 (gene 958) | [7] | [8] | [9] | [16] | [10] | [11] | [12] | [13]

OCCCCC(F)(F)C(F)(F)C(F)(F)C(F)(F)F
not listed: CD69, CD69 (gene 969) | [16]
inactive: all other assays above

O=C(O)CCC(F)(F)C(F)(F)C(F)(F)F
active: CD40, CD40 (gene 958) 0.22 µM
inactive: [1] | [2] | KRT18 (gene 3875) | [3] | [4] | [5] | [6] | CD40, CD40 (gene 958) | [7] | [8] | [9] | [10] | [11] | [12] | [13] | [14]

FC(F)(F)C(F)(F)C(F)(F)C(F)(F)C(F)(F)C(F)(F)CC[Si](Cl)(Cl)Cl
active: [5] 39.3 nM | [7] 0.519 µM | [12] 0.0514 µM
inactive: [1] | [2] | KRT18 (gene 3875) | [3] | [4] | [5] | [6] | CD40, CD40 (gene 958) | [7] | [8] | [9] | [10] | [11] | [12] | [13]

NS(=O)(=O)C(F)(F)C(F)(F)C(F)(F)C(F)(F)C(F)(F)C(F)(F)F
active: [1] 25.1 µM and 15.2 µM | [3] 13.9 µM and 15 µM | CD40, CD40 (gene 958) 39.5 µM and 25.4 µM | [7] 54.6 µM | [8] 6.98 µM | [9] 30 µM and 21.3 µM | [10] 4.34 µM | [11] 28.1 µM and 22.7 µM
inactive: [2] | KRT18 (gene 3875) | [4] | [5] | [6] | [7] | [8] | [10] | [12] | [13]
